Data published in PubChem BioAssay (NCATS).
Inconclusive results are not listed. Entries that show only a call come without a potency. The source made the active and inactive calls. The call rests on the fitted dose curve; in most records, active means well fitted curve in the direction sought with a large enough effect; inconclusive means small, poorly fitted or top-dose-only effect, or another doubt; inactive means no such curve, though single readings can be large; an effect the other way counts as inactive or inconclusive. Non-standard residues stand in square brackets, D forms with d. Residues, ends and D or L forms follow the SMILES beside them. *: point of attachment. Nva = CCC[C@H](N)C(=O)O; Cbz = O=C(OCc1ccccc1)*

How the values were obtained:
[1] = qHTS of pediatric cancer cell lines to identify multiple opportunities for drug repurposing: Primary screen for NB-EBc1 cells (AID 1347095)
In short: (§1)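 Cells seeded at 500-1,000 cells/well in growth media, rested 5 hours at 37 degrees C, 5% CO2, then dosed; MIPE compounds at 11-point (from 0.78 nM) and NPC at 8-point (from 0.59 nM) final concentrations. Viability by CellTiter-Glo luminescence after 48 hours.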

[2] = qHTS of pediatric cancer cell lines to identify multiple opportunities for drug repurposing: Primary screen for U-2 OS cells (AID 1347096); further: nearly all actives have a fitted effect of over 50% in size
In short: (§2)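 Viability after 48 h compound treatment at 37C, 500-1,000 cells/well, read as ATP luminescence with CellTiter-Glo. Primary screens used 11-point (MIPE, 0.78 nM-46 µM) or 8-point (NPC, 0.59 nM-46 µM) final concentrations; follow-up screens used 11-point dilutions.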

[3] = qHTS of pediatric cancer cell lines to identify multiple opportunities for drug repurposing: Primary screen for Saos-2 cells (AID 1347097); further: nearly all actives have a fitted effect of over 40% in size
In short: as §1

[4] = qHTS of pediatric cancer cell lines to identify multiple opportunities for drug repurposing: Primary screen for SK-N-SH cells (AID 1347098); further: nearly all actives have a fitted effect of over 65% in size
In short: (§3)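 Cells (500-1,000/well) rested 5 h, then received compounds for 48 h; metabolically active cells were measured by CellTiter-Glo luminescence. Final concentrations spanned up to 46 µM (MIPE, 11-point) or 0.59 nM-46 µM (NPC, 8-point) in primary screens, 11-point in follow-ups.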

[5] = qHTS of pediatric cancer cell lines to identify multiple opportunities for drug repurposing: Primary screen for NB1643 cells (AID 1347099); further: nearly all actives have a fitted effect of over 50% in size
In short: as §1

[6] = qHTS of pediatric cancer cell lines to identify multiple opportunities for drug repurposing: Primary screen for LAN-5 cells (AID 1347100)
In short: as §2

[7] = qHTS of pediatric cancer cell lines to identify multiple opportunities for drug repurposing: Primary screen for BT-12 cells (AID 1347101); further: nearly all actives have a fitted effect of over 25% in size
In short: as §3

[8] = qHTS of pediatric cancer cell lines to identify multiple opportunities for drug repurposing: Primary screen for Rh18 cells (AID 1347102); further: nearly all actives have a fitted effect of over 65% in size
In short: as §2

[9] = qHTS of pediatric cancer cell lines to identify multiple opportunities for drug repurposing: Primary screen for OHS-50 cells (AID 1347103); further: nearly all actives have a fitted effect of over 40% in size
In short: as §3

[10] = qHTS of pediatric cancer cell lines to identify multiple opportunities for drug repurposing: Primary screen for RD cells (AID 1347104); further: nearly all actives have a fitted effect of over 55% in size
In short: as §1
Potency means the concentration at half of the fitted maximal effect.

Structure (SMILES) | Potency [1] | Potency [2] | Potency [3] | Potency [4] | Potency [5] | Potency [6] | Potency [7] | Potency [8] | Potency [9] | Potency [10]
C[C@@H]1CC[C@@]2(OC1)OC1CC3C4CC=C5CC(O)CCC5(C)C4CCC3(C)C1[C@@H]2C (stereo partly drawn) | inactive | inactive | inactive | inactive | inactive | inactive | inactive | inactive | inactive | inactive
CC(=O)O[C@H]1C[C@@H]2CC[C@H]3[C@H]4C[C@H]([N+]5(C)CCCCC5)[C@@H](OC(C)=O)[C@@]4(C)CC[C@@H]3[C@@]2(C)C[C@H]1N1CCCCC1 | inactive | inactive | inactive | inactive | inactive | inactive | inactive | inactive | inactive | inactive
CO[C@@H]1[C@@H](O)[C@H](O)[C@@H](n2c3c(Cl)cccc3c3c4c(c5c6cccc(Cl)c6[nH]c5c32)C(=O)NC4=O)O[C@@H]1CO | 0.0935 µM (active) | 4.69 µM (active) | 0.296 µM (active) | 1.21 µM (active) | 0.418 µM (active) | 0.118 µM (active) | 1.37 µM (active) | 2.09 µM (active) | 0.306 µM (active) | 2.64 µM (active)
Cc1cnc(Nc2ccc(CN3CCOCC3)cc2)nc1Nc1cccc(S(=O)(=O)NC(C)(C)C)c1 | 2.64 µM (active) | 7.43 µM (active) | 3.72 µM (active) | 3.04 µM (active) | 3.72 µM (active) | 1.32 µM (active) | 9.68 µM (active) | 3.72 µM (active) | 2.17 µM (active) | 6.62 µM (active)
CC(Oc1ccc(O)cc1)(P(=O)(O)O)P(=O)(O)O | inactive | inactive | inactive | inactive | inactive | inactive | inactive | inactive | inactive | inactive
COC(=O)[C@@H]1CC2=CC(=O)CC[C@]2(C)[C@@]23O[C@@H]2C[C@@]2(C)[C@H](CC[C@@]24CCC(=O)O4)[C@@H]13 | inactive | inactive | inactive | inactive | inactive | inactive | inactive | inactive | inactive | inactive
CCC[C@@H](C=O)NC(=O)[C@H](CC(C)C)NC(=O)[C@H](CC(C)C)NC(=O)OCc1ccccc1 (Cbz-Leu-Leu-[Nva]-aldehyde) | 0.372 µM (active) | 2.35 µM (active) | 1.18 µM (active) | 1.36 µM (active) | 0.469 µM (active) | 0.935 µM (active) | 2.17 µM (active) | 2.35 µM (active) | 1.53 µM (active) | 0.935 µM (active)
Cn1cnc(=N)c2[nH]cnc21 | 0.662 µM (active) | 2.35 µM (active) | 0.743 µM (active) | 1.92 µM (active) | 0.166 µM (active) | 0.418 µM (active) | 1.53 µM (active) | 0.264 µM (active) | 0.109 µM (active) | 0.935 µM (active)
OC[C@H]1OC(O)C[C@@H](O)[C@H]1O (stereo partly drawn) | inactive | inactive | inactive | inactive | inactive | inactive | inactive | inactive | inactive | inactive
COc1cc(O)c2c(c1)C1OC1C[C@H](O)[C@H](O)C(=O)C=CC[C@H](C)OC2=O (stereo partly drawn) | 5.9 µM (active) | 18.7 µM (active) | 10.5 µM (active) | 6.07 µM (active) | 2.96 µM (active) | 5.26 µM (active) | 13.7 µM (active) | 16.6 µM (active) | 19.3 µM (active) | 2.35 µM (active)
CCNC(=O)c1cc2c(-c3cc(OCCN4CCCC4)c(Cl)cc3Cl)nc(N)nc2s1 | 0.935 µM (active) | inactive | 3.72 µM (active) | 3.04 µM (active) | 2.64 µM (active) | 1.48 µM (active) | inactive | 4.69 µM (active) | 3.85 µM (active) | 1.48 µM (active)
N[C@H]1CN(c2c(F)cc3c(=O)c(C(=O)O)cn(C4C[C@@H]4F)c3c2Cl)CC12CC2 (stereo partly drawn) | inactive | inactive | inactive | inactive | inactive | 21.1 µM (active) | inactive | inactive | inactive | inactive
c1coc(CNc2ncnc3nc[nH]c23)c1 | inactive | inactive | inactive | inactive | inactive | inactive | inactive | inactive | inactive | inactive
CC1(C)[C@H](O[C@H]2O[C@H](C(=O)O)[C@@H](O)[C@H](O)[C@H]2O[C@@H]2O[C@H](C(=O)O)[C@@H](O)[C@H](O)[C@H]2O)CC[C@@]2(C)[C@H]1CC[C@]1(C)[C@H]2C(=O)C=C2[C@H]3C[C@@](C)(C(=O)O)CC[C@]3(C)CC[C@]21C | inactive | inactive | inactive | inactive | inactive | inactive | inactive | inactive | inactive | inactive
CC(C)C[C@@H](C=O)NC(=O)[C@H](CC(C)C)NC(=O)[C@H](CC(C)C)NC(=O)OCc1ccccc1 (Cbz-Leu-Leu-Leu-aldehyde) | 0.166 µM (active) | 0.935 µM (active) | 0.743 µM (active) | 0.857 µM (active) | 0.372 µM (active) | 0.662 µM (active) | 1.53 µM (active) | 1.32 µM (active) | 0.685 µM (active) | 0.662 µM (active)
CN[C@H](CC(C)C)C(=O)N[C@H]1C(=O)N[C@@H](CC(N)=O)C(=O)N[C@@H]2C(=O)N[C@H]3C(=O)N[C@H](C(=O)N[C@H](C(=O)O)c4cc(O)cc(O)c4-c4cc3ccc4O)[C@H](O)c3ccc(c(Cl)c3)Oc3cc2cc(c3O[C@@H]2O[C@H](CO)[C@@H](O)[C@H](O)[C@@H]2O[C@H]2C[C@](C)(N)[C@H](O)[C@H](C)O2)Oc2ccc(cc2Cl)[C@H]1O | inactive | inactive | inactive | inactive | inactive | inactive | inactive | inactive | inactive | inactive

Structure (SMILES) | Potency [1] | Potency [2] | Potency [3] | Potency [4] | Potency [5] | Potency [6] | Potency [7] | Potency [8] | Potency [9] | Potency [10]
CC(=O)NC(CS)C(=O)O (stereo not drawn) | inactive | inactive | inactive | inactive | inactive | inactive | inactive | inactive | inactive | inactive
NC(=O)c1cccc(-c2cccc(OC(=O)NC3CCCCC3)c2)c1 | inactive | inactive | inactive | inactive | inactive | inactive | inactive | inactive | inactive | inactive
CCOC(=O)C=C[C@H](C[C@@H]1CCNC1=O)NC(=O)[C@@H](CC(=O)[C@@H](NC(=O)c1cc(C)on1)C(C)C)Cc1ccc(F)cc1 | inactive | inactive | inactive | inactive | inactive | inactive | inactive | inactive | inactive | inactive
C=CC1=C(C(=O)O)N2C(=O)[C@@H](NC(=O)C(=NO)c3csc(N)n3)[C@H]2SC1 | inactive | inactive | inactive | inactive | inactive | inactive | inactive | inactive | inactive | inactive
O=C1NC(=O)C(=Cc2ccc3nccc(-c4ccncc4)c3c2)S1 | 0.118 µM (active) | 1.87 µM (active) | 0.372 µM (active) | 1.36 µM (active) | 1.32 µM (active) | 0.743 µM (active) | 0.385 µM (active) | 0.469 µM (active) | 0.0385 µM (active) | 0.372 µM (active)
CN[C@H]1[C@@H](O)[C@@H]2O[C@@H]3O[C@H](C)CC(=O)[C@]3(O)O[C@@H]2[C@@H](NC)[C@H]1O | 8.33 µM (active) | 2.96 µM (active) | 1.87 µM (active) | 6.07 µM (active) | 1.87 µM (active) | 0.166 µM (active) | 1.09 µM (active) | 1.18 µM (active) | 0.432 µM (active) | 0.59 µM (active)
Cc1onc(-c2ccccc2)c1C(=O)N[C@@H]1C(=O)N2[C@@H](C(=O)O)C(C)(C)S[C@@H]12 | inactive | inactive | inactive | inactive | inactive | inactive | inactive | inactive | inactive | 
C[C@@]12C(=O)OC(=O)[C@@]1(C)C1CCC2O1 | 2.35 µM (active) | inactive | 2.96 µM (active) | 3.83 µM (active) | 1.48 µM (active) | 2.35 µM (active) | 8.63 µM (active) | 1.87 µM (active) | 2.43 µM (active) | 5.9 µM (active)
Nc1nc(=O)n([C@H]2CSC(CO)O2)cc1F (stereo partly drawn) | inactive | inactive | inactive | inactive | inactive | inactive | inactive | inactive | inactive | inactive
CCC[C@H]1C[C@H](C(=O)N[C@@H]([C@@H]2O[C@@H](SC)[C@@H](O)[C@@H](O)[C@@H]2O)[C@H](C)Cl)N(C)C1 | inactive | inactive | inactive | inactive | inactive | inactive | inactive | inactive | inactive | inactive
O=C1c2cccc(O)c2C(=O)c2c(O)cc(CO)cc21 | inactive | inactive | inactive | inactive | 26.4 µM (active) | inactive | inactive | inactive | inactive | 
C=C1C(=CC=C2CCC[C@]3(C)[C@@H]([C@H](C)CCCC(C)(C)O)CC[C@@H]23)C[C@@H](O)C[C@@H]1O | 2.96 µM (active) | 18.7 µM (active) | 14.8 µM (active) | 3.83 µM (active) | 2.35 µM (active) | 1.66 µM (active) | 6.85 µM (active) | 5.26 µM (active) | 7.69 µM (active) | 9.35 µM (active)
C[C@@]12C[C@@]3(O)O[C@@H](O1)[C@]1(COC(=O)c4ccccc4)[C@@H]3C[C@@]12O[C@@H]1O[C@H](CO)[C@@H](O)[C@H](O)[C@@H]1O | inactive | inactive | inactive | inactive | inactive | inactive | inactive | inactive | inactive | inactive
C[C@H]1[C@@H](OC(=O)CCC(=O)O)O[C@@H]2O[C@@]3(C)CC[C@@H]4[C@H](C)CC[C@@H]1[C@@]24OO3 | 1.66 µM (active) | inactive | inactive | 13.6 µM (active) | 4.18 µM (active) | 3.32 µM (active) | 1.22 µM (active) | 14.8 µM (active) | 1.09 µM (active) | 1.66 µM (active)
CC(=O)O[C@H]1C[C@@H]2CC[C@H]3[C@H]4C[C@H]([N+]5(C)CCCCC5)[C@@H](OC(C)=O)[C@@]4(C)CC[C@@H]3[C@@]2(C)C[C@H]1[N+]1(C)CCCCC1 | inactive | inactive | inactive | inactive | inactive | inactive | inactive | inactive | inactive | inactive
